Sampled rows, rich in hits. Any-hit rate of the full collection: about 21%.
DRD3 agonist: activates the human D3 dopamine receptor | P35462 | D3R DiscoveRx beta-arrestin cells, luminescence, 90 min | max activation, % | 0.58% of 410,000 active | AID 652048; in the data active = max activation above about 30%
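Agonist mode: compounds and dopamine controls were applied to plated cells for 90 min at 37 degrees C after an overnight attachment at 1500 cells/well. Luminescent read-out followed 30 - 60 minutes at room temperature with DiscoveRx detection reagent.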
TDP1 cell CPT: growth inhibition of DT40 Tdp1-/-;hTDP1 cells with camptothecin (screen for TDP1 inhibitors); chicken DT40 Tdp1-/-;hTDP1 cells + 20 nM CPT, ATP luminescence, 48 h; Potency, µM (highest dose often 46.2 µM), usual class: inhibitors; 12% of 420,000 active; AID 686979; note: nearly all actives have a fitted effect of over 55% in size
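Cell growth measured by CellTiter-Glo luminescence after a minimum 48 h, 37 C compound exposure with 20 nM CPT in Tdp1-knockout DT40 cells stably expressing hTDP1, seeded 400/well; qHTS titration format.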
IL1B secr inh: inflammasome signaling inhibition, IL-1 beta readout; THP-1 LPS/ATP IL-1B secretion, AlphaLISA, 16 h; stronger effect = lower value; 4.7% of 360,000 active; AID 743279; activity change, % at 57.5 µM; in the data active = activity change below about -50%; inconclusive = mostly about -30% to -49%
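THP-1 cells pretreated 1 hr with compounds (up to 57.5 uM final), then stimulated with LPS (250 ng/mL final) plus ATP (1.25 mM final); secreted IL-1B measured by AlphaLISA after 16 hr, decreased signal indicating inhibition.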
DRD3 antagonist: blocks the human D3 dopamine receptor. P35462. D3R cells, DiscoveRx beta-arrestin luminescence, antagonist mode; stronger effect = lower value. max response, negative = inhibition, %. 2.5% of 360,000 active. AID 652054; in the data active = max response below about -50%; inconclusive = no clear call, values can overlap the other calls
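Cells plated overnight at 1500 cells/well, then exposed to library compounds with dopamine controls for 90 minutes at 37 degrees C. DiscoveRx reagent added for 30–60 minutes at room temperature; luminescence read, quantitative HTS format.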
TDP1 cell noCPT: qHTS for Inhibitors of human tyrosyl-DNA phosphodiesterase 1 (TDP1): qHTS in cells in absence of CPT; Potency, µM (doses to about 46.2 µM), actives largely listed as inhibitors; AID 686978, 2013; DT40 Tdp1-/- hTDP1 cells, no CPT, ATP luminescence, 48 h; 15% of 420,000 active; note: nearly all actives have a fitted effect of over 55% in size
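Cells were dispensed at 400 per well, compounds added by pin tool, plates incubated ≥48 hr at 37 °C, then CellTiter-Glo added for 30 min at room temperature before luminescence reading. Line: DT40 Tdp1-/- complemented with hTDP1; camptothecin omitted.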
ClpP mod: qHTS Assay for Activators of ClpP | ATP-dependent Clp protease proteolytic subunit (Bacillus subtilis (strain 168)), P80244 | purified B. subtilis ClpP, FRET peptide cleavage, 20 min | Potency, µM (series often up to 57.5 µM) | 1.9% of 340,000 active | AID 651965, 2013; active = well fitted falling curve with a large enough effect; inconclusive = small, poorly fitted or top-dose-only effect; inactive = no such curve, though single readings can be large or run the other way; note: the source files actives as falling curves though it sought activators and does not explain the sign; nearly all actives have a fitted effect of over 65% in size
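Purified B. subtilis ClpP, 10 microg/mL final in Tris/HCl pH8 with KCl, BSA, glycerol and Tween-20, cleaved an Abz/nitrotyrosine-quenched decapeptide. Fluorescence (ex 320, em 430) was read at 0 and 20 min at room temperature. Delta was normalized to 5.8 microM ADEP and DMSO/no-enzyme controls.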
Numbers stand for hits; ! = not active in a repeat. Unless noted, calls come from the whole dose curve; as a rule, active = well fitted inhibition curve with a large enough effect; inconclusive = small, poorly fitted or top-dose-only effect; inactive = flat fitted curve, though single readings scatter.

For O=C(NC(=O)c1c(F)cccc1F)Nc1ccc(Cl)c(Oc2ncc(C(F)(F)F)cc2Cl)c1 the results were DRD3 agonist inactive, TDP1 cell CPT inactive and TDP1 cell noCPT inactive.
CN(C)[C@@H]1C(=O)C(C(N)=O)=C(O)[C@@]2(O)C(=O)C3=C(O)c4c(O)cccc4[C@@](C)(O)[C@H]3[C@H](O)[C@@H]12 was read as DRD3 agonist inactive, TDP1 cell CPT 7.3µM!, IL1B secr inh inactive, DRD3 antagonist inactive, TDP1 cell noCPT 5.8µM! and ClpP mod inactive.
O=C(c1ccc(CNS(=O)(=O)c2ccc(Br)cc2)cc1)N1CCC2(CC1)OCCO2 was read as DRD3 agonist inactive, TDP1 cell CPT inconclusive, IL1B secr inh inactive, DRD3 antagonist inactive, TDP1 cell noCPT 9.2µM and ClpP mod inactive.
Cc1noc(C)c1CC(=O)N1CCCC(N2CCN(c3ccccc3F)CC2)C1 (stereo unspecified) was read as DRD3 agonist inactive, TDP1 cell CPT inactive, IL1B secr inh inactive, DRD3 antagonist inactive, TDP1 cell noCPT inactive and ClpP mod inactive.
`CC12CCCCC1=[N+]([O-])CN2O` (stereo unspecified) gave DRD3 agonist inactive, TDP1 cell CPT inactive, IL1B secr inh inactive, DRD3 antagonist -62, TDP1 cell noCPT inactive and ClpP mod inactive.
CCN(CC)c1ccc(N=Cc2c(O)n(-c3ccccc3)c(=O)[nH]c2=O)cc1 was read as DRD3 agonist inactive, TDP1 cell CPT inconclusive, IL1B secr inh inactive, DRD3 antagonist inactive, TDP1 cell noCPT inconclusive and ClpP mod inactive.
For CC12CC(O)C3C(CCC4=CC(=O)CCC43C)C1CCC2=O (stereo unspecified) the results were DRD3 agonist inactive, TDP1 cell CPT inactive, IL1B secr inh inactive, DRD3 antagonist inactive and TDP1 cell noCPT inactive.
CCOc1ccc(Cn2c(=O)oc3ccc(C)cc32)cc1OC was read as DRD3 agonist inactive, TDP1 cell CPT inconclusive, IL1B secr inh inactive, DRD3 antagonist inactive, TDP1 cell noCPT inconclusive and ClpP mod inactive.
CC(=NNC(=S)N1CC2CCC(CC2)C1)c1nccs1 was read as DRD3 agonist inactive, TDP1 cell CPT 0.021µM, IL1B secr inh -100, DRD3 antagonist inactive, TDP1 cell noCPT 0.026µM and ClpP mod inactive.
Screening COc1cc2c(c(OC)c1OC)-c1ccc(OC)c(=O)cc1[C@H](NC(C)=O)CC2 returned TDP1 cell CPT 0.094µM and TDP1 cell noCPT 0.06µM.
O=C(Cc1ccccc1)N1CCN(C/C=C/c2ccccc2)CC1 was read as DRD3 agonist inactive, TDP1 cell CPT inactive, IL1B secr inh inactive, DRD3 antagonist inactive, TDP1 cell noCPT inconclusive and ClpP mod inactive.
For C[C@]12CCC3C(CC[C@]4(O)C[C@@H](O)CC[C@]34C=O)[C@@]1(O)CC[C@@H]2C1=CC(=O)OC1 (stereo partly specified) the results were TDP1 cell CPT 9.44µM and TDP1 cell noCPT 5.96µM.
O=C(c1ccc(CNS(=O)(=O)c2ccccc2)cc1)N1CCC2(CC1)OCCO2 was read as DRD3 agonist inactive, TDP1 cell CPT inactive, IL1B secr inh inactive, DRD3 antagonist -53, TDP1 cell noCPT inactive and ClpP mod inactive.
Screening O=C(O)C(Cl)(Cl)Cl returned DRD3 agonist inactive, TDP1 cell CPT inactive, IL1B secr inh inactive, DRD3 antagonist inactive, TDP1 cell noCPT inactive and ClpP mod inactive.
For CCC(=O)N1CC(=O)Nc2ccc(C)cc2C1c1ccc(F)cc1 (stereo unspecified) the results were DRD3 agonist inactive, TDP1 cell CPT 3.7µM, TDP1 cell noCPT 9.2µM and ClpP mod inactive.
Screening CC(=O)OC1C(O)C(C)OC(OC2C(OC(=O)C3CCC4C(C3)OC3(CC(OC(=O)/C=C/c5ccccc5)C(C)CO3)C43CO3)OC(C)C(O)C2OC(C)=O)C1O (stereo unspecified) returned DRD3 agonist inactive, TDP1 cell CPT 0.15µM, IL1B secr inh -98, DRD3 antagonist inactive, TDP1 cell noCPT 0.073µM and ClpP mod inactive.
For O=C(NCC1=C(c2cccc3ccccc23)C[C@@H]2CC[C@H]1N2Cc1ccco1)c1cccnc1 the results were DRD3 agonist inactive, TDP1 cell CPT inconclusive, IL1B secr inh inactive, DRD3 antagonist inactive, TDP1 cell noCPT inconclusive and ClpP mod inactive.
`Clc1cncc(N2CCNCC2)n1` gave TDP1 cell CPT inactive and TDP1 cell noCPT inactive.
For Cc1cccc(N=C2c3cc([N+](=O)[O-])ccc3-c3c2cc([N+](=O)[O-])cc3[N+](=O)[O-])c1 the results were DRD3 agonist inactive, TDP1 cell CPT 8.2µM, IL1B secr inh -95.9, DRD3 antagonist inactive, TDP1 cell noCPT 18.4µM and ClpP mod inactive.
For Cc1nc2cc(C(F)(F)F)ccc2n1C1CCN(Cc2nnnn2CCc2ccccc2)CC1 the results were DRD3 agonist inactive, TDP1 cell CPT 18µM, IL1B secr inh inconclusive, DRD3 antagonist inactive, TDP1 cell noCPT 13µM and ClpP mod inconclusive.
Screening CCCCC/C(=N\O)c1c[nH]c2ccccc12 returned DRD3 agonist inactive, TDP1 cell CPT inactive, IL1B secr inh inactive, DRD3 antagonist inconclusive, TDP1 cell noCPT inactive and ClpP mod inactive.
For Cc1cccc(-n2nc(C)c(C(=O)N3CCN(c4ccccc4)CC3)c2-n2cccc2)c1 the results were DRD3 agonist inactive, TDP1 cell CPT 16µM, TDP1 cell noCPT 21µM and ClpP mod inactive.
For CC1(C)[C@@H](O)C[C@H]2[C@](C)(O)[C@@H]3CC[C@H]4[C@@H](O)[C@@]3(C[C@@H](O)[C@@]21O)C[C@@]4(C)O the results were TDP1 cell CPT inactive and TDP1 cell noCPT inactive.
`Cc1cc(O)c2c(c1)C(=O)C13C(=C2O)C(=O)[C@H]2[C@@H](O)[C@@H]1[C@H]1[C@H](O)[C@@H]3C(=O)C3=C(O)c4c(O)cc(C)cc4C(=O)C312` (stereo partly specified) gave DRD3 agonist inactive, TDP1 cell CPT 0.65µM, IL1B secr inh inactive, DRD3 antagonist inactive, TDP1 cell noCPT 1.2µM and ClpP mod inactive.
CSc1ncc(CN2CCCC(C(=O)c3sccc3C)C2)cn1 (stereo unspecified) was read as DRD3 agonist inactive, TDP1 cell CPT inconclusive, IL1B secr inh inactive, DRD3 antagonist inactive and TDP1 cell noCPT inconclusive.
Screening COc1ccc(CCNCc2ccc(SC)cc2)cc1 returned DRD3 agonist inactive, TDP1 cell CPT inconclusive, IL1B secr inh inactive, DRD3 antagonist -53, TDP1 cell noCPT inconclusive and ClpP mod inactive.
Screening O=C(Nc1ccc(F)c(Cl)c1)N(Cc1ccc2c(c1)OCO2)C1CCN(Cc2ccccc2)CC1 returned DRD3 agonist inactive, TDP1 cell CPT inconclusive, TDP1 cell noCPT inconclusive and ClpP mod inactive.
FC(F)(F)c1ccc2c(c1)nnn2C1CCN(Cc2nnnn2Cc2ccccc2)CC1 was read as DRD3 agonist inactive, TDP1 cell CPT inconclusive, IL1B secr inh inconclusive, DRD3 antagonist inconclusive, TDP1 cell noCPT inconclusive and ClpP mod inactive.
